Inconclusive results are not listed. The source made the active and inactive calls. The calls were made as follows: active = hit-call score of the fitted dose curve at least 0.9, where 1 is the maximum; inconclusive = response in the unintended direction; inactive = score below 0.9.

Chain of Agonist Androgen Response Element (ARE), AR (gene 367) (P10275 whole entry, looked up): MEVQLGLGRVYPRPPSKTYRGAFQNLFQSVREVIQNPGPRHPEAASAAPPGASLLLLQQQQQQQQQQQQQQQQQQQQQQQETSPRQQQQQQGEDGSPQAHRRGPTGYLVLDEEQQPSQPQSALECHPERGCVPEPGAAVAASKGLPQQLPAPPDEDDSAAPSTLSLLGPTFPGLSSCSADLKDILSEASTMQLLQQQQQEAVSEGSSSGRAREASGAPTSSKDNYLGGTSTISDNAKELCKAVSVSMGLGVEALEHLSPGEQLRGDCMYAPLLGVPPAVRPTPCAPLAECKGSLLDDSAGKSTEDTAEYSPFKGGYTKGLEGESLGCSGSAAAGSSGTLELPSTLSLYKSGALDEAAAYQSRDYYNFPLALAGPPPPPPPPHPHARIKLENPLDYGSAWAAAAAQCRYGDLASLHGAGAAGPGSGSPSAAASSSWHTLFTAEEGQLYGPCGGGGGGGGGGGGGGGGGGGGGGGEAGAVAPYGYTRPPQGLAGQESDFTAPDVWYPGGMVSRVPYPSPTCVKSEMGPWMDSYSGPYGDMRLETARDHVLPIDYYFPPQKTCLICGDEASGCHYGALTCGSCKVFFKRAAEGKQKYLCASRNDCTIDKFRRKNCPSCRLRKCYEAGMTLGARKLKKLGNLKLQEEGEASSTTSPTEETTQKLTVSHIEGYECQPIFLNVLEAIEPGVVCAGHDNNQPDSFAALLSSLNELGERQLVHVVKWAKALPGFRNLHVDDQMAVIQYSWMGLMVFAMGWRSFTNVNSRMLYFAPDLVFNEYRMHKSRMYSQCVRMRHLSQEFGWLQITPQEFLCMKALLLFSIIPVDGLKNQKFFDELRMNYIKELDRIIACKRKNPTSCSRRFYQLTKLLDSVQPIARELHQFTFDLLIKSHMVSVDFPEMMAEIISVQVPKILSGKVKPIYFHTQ

The assay addresses Agonist Androgen Response Element (ARE), AR (gene 367) (UniProt P10275). Kind of assay: OT_AR_ARELUC_AG_1440: Odyssey Thera (OT) 24-hour CHO-K1 Luciferase Assay for Agonist Androgen Response Element (ARE) (AID 2283379). The protocol:
OT_AR_ARELUC_AG_1440 is a cell-based, single-readout assay that uses CHO-K1, a chinese hamster ovary cell line, with measurements taken at 24 hours after chemical dosing in a 384-well plate.OT_AR_ARELUC_AG_1440 is one of one assay component(s) measured or calculated from the OT_AR_ARELUC_AG_1440 assay. It is designed to make measurements of luciferase induction, a form of inducible reporter, as detected with bioluminescence signals by Luciferase technology.Data from the assay component OT_AR_ARELUC_AG_1440 was analyzed into 1 assay endpoint. This assay endpoint, OT_AR_ARELUC_AG_1440, was analyzed in the positive analysis fitting direction relative to DMSO as the negative control and baseline of activity. Using a type of inducible reporter, measures of receptor for gain-of-signal activity can be used to understand the reporter gene at the pathway-level as they relate to the gene AR. Furthermore, this assay endpoint can be referred to as a primary readout, because the performed assay has only produced 1 assay endpoint. To generalize the intended target to other relatable targets, this assay endpoint is annotated to the nuclear receptor intended target family, where the subfamily is steroidal.
To identify AR agonists, CHO-K1 cells are seeded into a white-walled/white-bottom 384-well plate, followed by treatment with compounds of interest or controls for 24 hours. A luciferase assay mix containing D-luciferin and ATP in PBS is then added to the cells and luminescence quantified on a Luminoskan (Thermo Scientific) luminometer. Modulation of this assay is quantified as an increase in mean luminescence intensity relative to vehicle controls. To evaluate specificity of the AR / ARE-luc assay, several known AR agonists, AR antagonists, and ER-selective compounds were also tested in 5-pt concentration-response format in a minimum of 7 assay plates. OT determined the reproducibility of DHT-induced AR/ARE-luc transcriptional activation with a total of seven 384-well plates run on 2 different days, for 24-h time frames. A minimum of 3 replicate wells were analyzed for each sample with 14 replicate wells for vehicle controls. Luminescence data were captured on the Luminoskan luminometer.
On to `Cc1cc(F)ccc1-c1cc(N2CC[C@@H](O)[C@H]2CO)ncc1N(C)C(=O)C(C)(C)c1cc(C(F)(F)F)cc(C(F)(F)F)c1`, for which the molecule was classed as inactive. The same measure, in the same setting: to `CN(C[C@@H](CC[N+]12CCC(C3CCCCC3)(CC1)CC2)c1ccc(Cl)c(Cl)c1)C(=O)c1cc(C(F)(F)F)cc(C(F)(F)F)c1` belongs “inactive”.

As to `CCN(Cc1cccnc1)C(=O)c1cccc(Cl)c1[C@]1(C)C(=O)N(Cc2ccc(OC)cc2OC)c2ccc(Cl)cc21`, the call was inactive. As for `Cc1ccc(C(C)C)cc1`, the molecule was classed as inactive. `Oc1ccc2ccccc2c1`: the AC50 was 1640 nM (active). On to `COCC(C)OCC(C)OCC(C)O` (stereo not drawn), for which the molecule was classed as inactive.

As for `CCCCCCCCN(C)CCCCCCCC`, the molecule was classed as inactive.

On to `CN(C)c1ccc(C(=C2C=CC(=[N+](C)C)C=C2)c2ccc(N(C)C)cc2)cc1`, for which the molecule was called inactive. As to `O=C(Nc1ccc(Cl)cc1)Nc1ccc(Cl)c(Cl)c1`, the concentration at half-maximal activity (AC50) is 336 nM (active). Take `NCc1cccc(C2CCN(C(=O)c3ccc(C#Cc4ccccc4F)o3)CC2)c1`: the result was inactive.

As for `Cc1occc1C(=O)Nc1ccc(C(=O)N2CCC(F)(F)/C(=C\C(=O)N3CCC(N4CCCCC4)CC3)c3ccccc32)cc1`, the molecule was classed as inactive. Same read-out and setting: under `OCCO` stands “inactive”. On the same count and under the same terms, under `O=c1c(-c2ccc(O)cc2)coc2cc(O)cc(O)c12` stands “inactive”; under `CCCCCCCCCC(=O)O`, “inactive”. The same measure, in the same setting: under `CCCC(=O)OCCC(C)C` stands “inactive”; under `CCCCOC(=O)c1ccc(O)cc1`, “inactive”. Regarding `O=C(O)Cn1c(=O)n(Cc2ccc(Br)cc2F)c(=O)c2ccc(Cl)cc21`, the call was inactive.

For the molecule `CN(C)C(=O)C1(N2CCCCC2)CCN(CC[C@@]2(c3ccc(Cl)c(Cl)c3)CN(C(=O)c3ccccc3)CCO2)CC1`, the molecule was classed as inactive.

One may read the AC50 as the midpoint of the concentration-response curve, whichever way the signal moves.

These data come from PubChem BioAssay (EPA / NIEHS).
